# What was measured:
# Assay in all cases: DAPPL (digital affinity profiling via proximity ligation, sequencing); 10 mM Tris-HCl pH 7.5, 50 mM NaCl, 1 mM DTT, 4% glycerol, room temperature, 30 min; GST-TFs on glutathione beads, 16-mer random dsDNA library, 0.1% formaldehyde crosslink after washing; high values mean tight binding
# Settings in all cases: protein: recombinant; tags: N-terminal GST; dsDNA, one strand shown
# ERF = biological target: T1, ERF (Homo sapiens, UniProt P50548 1-548)
# T1 sequence: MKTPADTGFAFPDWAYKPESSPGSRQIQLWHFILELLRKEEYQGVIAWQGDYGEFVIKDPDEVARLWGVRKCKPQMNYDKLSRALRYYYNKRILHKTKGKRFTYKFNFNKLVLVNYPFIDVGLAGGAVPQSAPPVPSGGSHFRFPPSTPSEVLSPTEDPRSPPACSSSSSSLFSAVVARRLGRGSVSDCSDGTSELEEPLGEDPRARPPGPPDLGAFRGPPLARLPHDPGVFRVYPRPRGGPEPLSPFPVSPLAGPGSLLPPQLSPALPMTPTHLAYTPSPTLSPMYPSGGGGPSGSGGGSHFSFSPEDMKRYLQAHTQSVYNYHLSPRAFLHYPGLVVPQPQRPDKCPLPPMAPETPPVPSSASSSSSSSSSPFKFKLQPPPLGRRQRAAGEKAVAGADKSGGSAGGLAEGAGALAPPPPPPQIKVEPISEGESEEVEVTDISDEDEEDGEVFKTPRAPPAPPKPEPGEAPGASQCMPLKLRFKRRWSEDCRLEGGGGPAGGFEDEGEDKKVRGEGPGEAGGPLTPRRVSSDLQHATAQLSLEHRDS
# Method in brief: (§1)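 Binding signal is each hexamer's read frequency for a factor divided by its frequency in the tag-only sample. The factors were GST-fused human transcription factors from yeast, captured on glutathione beads, DNA-barcoded and pooled with that sample. Pools were incubated with 200 nmole of a random double-stranded 16-mer DNA library in Tris/NaCl/DTT/glycerol buffer at room temperature for 30 min, then washed, crosslinked with 0.1% formaldehyde, proximity-ligated with BsaI/T4 ligase (1 h, 37 °C), PCR-amplified and sequenced on an Illumina NextSeq500.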
# ETV3L = biological target: T2, ETV3L (Homo sapiens, UniProt Q6ZN32 1-361)
# T2 sequence: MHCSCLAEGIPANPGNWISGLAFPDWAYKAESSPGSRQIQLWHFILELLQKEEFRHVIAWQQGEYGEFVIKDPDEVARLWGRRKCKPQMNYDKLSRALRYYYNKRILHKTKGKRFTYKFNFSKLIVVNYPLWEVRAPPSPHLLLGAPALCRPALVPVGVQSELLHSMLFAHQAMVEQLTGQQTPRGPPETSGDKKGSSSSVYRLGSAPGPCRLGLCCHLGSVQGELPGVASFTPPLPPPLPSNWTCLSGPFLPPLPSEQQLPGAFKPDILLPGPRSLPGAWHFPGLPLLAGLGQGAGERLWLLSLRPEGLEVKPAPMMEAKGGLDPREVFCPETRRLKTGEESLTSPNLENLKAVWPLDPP
# Method in brief: as §1
# ETS2 = biological target: T3, ETS2 (Homo sapiens, UniProt P15036 1-469)
# T3 sequence: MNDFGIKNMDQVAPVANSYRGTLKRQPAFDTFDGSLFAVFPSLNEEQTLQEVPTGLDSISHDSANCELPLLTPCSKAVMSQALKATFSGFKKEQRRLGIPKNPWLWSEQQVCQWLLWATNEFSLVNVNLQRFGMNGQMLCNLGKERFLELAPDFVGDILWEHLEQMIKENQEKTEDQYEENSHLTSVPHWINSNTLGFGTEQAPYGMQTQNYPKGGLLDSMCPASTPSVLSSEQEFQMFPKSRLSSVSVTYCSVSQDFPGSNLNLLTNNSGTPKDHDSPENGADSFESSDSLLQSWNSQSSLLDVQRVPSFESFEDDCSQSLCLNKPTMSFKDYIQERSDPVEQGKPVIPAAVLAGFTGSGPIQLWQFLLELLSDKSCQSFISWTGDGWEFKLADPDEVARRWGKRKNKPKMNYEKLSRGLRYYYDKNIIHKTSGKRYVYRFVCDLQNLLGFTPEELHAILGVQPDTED
# Method in brief: as §1
# SPDEF = biological target: T4, SPDEF (Homo sapiens, UniProt O95238 1-335)
# T4 sequence: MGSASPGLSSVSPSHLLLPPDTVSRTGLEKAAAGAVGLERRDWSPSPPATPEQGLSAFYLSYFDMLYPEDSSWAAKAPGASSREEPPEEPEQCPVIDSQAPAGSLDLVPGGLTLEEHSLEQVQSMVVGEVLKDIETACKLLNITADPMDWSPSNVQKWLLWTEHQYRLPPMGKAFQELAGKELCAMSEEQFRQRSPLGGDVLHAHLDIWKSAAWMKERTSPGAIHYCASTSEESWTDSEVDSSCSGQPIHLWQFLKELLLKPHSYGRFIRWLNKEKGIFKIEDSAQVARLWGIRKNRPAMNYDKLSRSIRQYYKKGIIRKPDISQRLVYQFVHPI
# Method in brief: as §1
# ETV7 = biological target: T5, ETV7 (Homo sapiens, UniProt Q9Y603 1-341)
# T5 sequence: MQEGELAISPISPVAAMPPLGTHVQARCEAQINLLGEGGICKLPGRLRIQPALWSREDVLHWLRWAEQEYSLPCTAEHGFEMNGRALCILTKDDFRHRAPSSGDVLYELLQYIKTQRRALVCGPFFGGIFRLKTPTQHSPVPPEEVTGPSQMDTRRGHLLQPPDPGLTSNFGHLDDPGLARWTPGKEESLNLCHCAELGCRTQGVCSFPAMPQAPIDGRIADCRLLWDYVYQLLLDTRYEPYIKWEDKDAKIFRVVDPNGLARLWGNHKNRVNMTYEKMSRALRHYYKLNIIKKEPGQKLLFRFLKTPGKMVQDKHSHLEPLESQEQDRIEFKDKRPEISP
# Method in brief: as §1
# ELF5 = biological target: T6, ELF5 (Homo sapiens, UniProt Q9UKW6-2 1-255)
# T6 sequence: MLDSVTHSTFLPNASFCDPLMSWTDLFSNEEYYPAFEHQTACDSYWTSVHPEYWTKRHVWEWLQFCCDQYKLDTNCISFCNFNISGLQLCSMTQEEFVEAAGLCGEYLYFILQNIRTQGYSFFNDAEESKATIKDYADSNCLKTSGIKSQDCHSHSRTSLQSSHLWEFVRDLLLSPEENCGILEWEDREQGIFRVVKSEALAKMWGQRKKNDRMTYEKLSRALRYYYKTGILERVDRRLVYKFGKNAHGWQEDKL
# Method in brief: as §1
# ETV3 = biological target: T7, ETV3 (Homo sapiens, UniProt P41162-2 1-143)
# T7 sequence: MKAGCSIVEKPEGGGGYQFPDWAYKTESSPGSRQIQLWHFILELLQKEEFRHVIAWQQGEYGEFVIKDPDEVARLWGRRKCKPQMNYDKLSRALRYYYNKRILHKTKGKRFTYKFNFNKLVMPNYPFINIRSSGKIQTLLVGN
# Method in brief: as §1
# ETV6 = ETV6 (Homo sapiens, UniProt P41212 1-452)
# Chain of ETV6 (P41212 whole entry): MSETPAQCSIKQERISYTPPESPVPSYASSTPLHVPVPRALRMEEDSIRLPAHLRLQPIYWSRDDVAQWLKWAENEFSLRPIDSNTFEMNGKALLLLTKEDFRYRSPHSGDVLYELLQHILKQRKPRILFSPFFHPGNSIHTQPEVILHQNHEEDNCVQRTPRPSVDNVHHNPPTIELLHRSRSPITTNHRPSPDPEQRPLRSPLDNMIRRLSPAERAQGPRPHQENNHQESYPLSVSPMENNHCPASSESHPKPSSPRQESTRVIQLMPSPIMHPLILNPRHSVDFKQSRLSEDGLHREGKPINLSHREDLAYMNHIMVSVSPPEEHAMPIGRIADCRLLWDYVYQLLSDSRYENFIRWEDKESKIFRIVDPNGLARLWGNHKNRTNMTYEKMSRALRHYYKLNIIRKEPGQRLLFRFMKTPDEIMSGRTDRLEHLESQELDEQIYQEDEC
# Method in brief: as §1
Sequence,binding signal (ERF),binding signal (ETV3L),binding signal (ETS2),binding signal (SPDEF),binding signal (ETV7),binding signal (ELF5),binding signal (ETV3),binding signal (ETV6)
ATTCGT,"1.22 fold enrichment (6-mer frequency, TF over GST control)","1.16 fold enrichment (6-mer frequency, TF over GST control)","1.26 fold enrichment (6-mer frequency, TF over GST control)","1.18 fold enrichment (6-mer frequency, TF over GST control)","1.34 fold enrichment (6-mer frequency, TF over GST control)","1.11 fold enrichment (6-mer frequency, TF over GST control)","1.28 fold enrichment (6-mer frequency, TF over GST control)","1.11 fold enrichment (6-mer frequency, TF over GST control)"
GTTTCC,"2.49 fold enrichment (6-mer frequency, TF over GST control)","2.7 fold enrichment (6-mer frequency, TF over GST control)","2.82 fold enrichment (6-mer frequency, TF over GST control)","2.75 fold enrichment (6-mer frequency, TF over GST control)","2.86 fold enrichment (6-mer frequency, TF over GST control)","3.9 fold enrichment (6-mer frequency, TF over GST control)","3.01 fold enrichment (6-mer frequency, TF over GST control)","3.24 fold enrichment (6-mer frequency, TF over GST control)"
TTTCTC,"1.58 fold enrichment (6-mer frequency, TF over GST control)","1.68 fold enrichment (6-mer frequency, TF over GST control)","1.77 fold enrichment (6-mer frequency, TF over GST control)","1.49 fold enrichment (6-mer frequency, TF over GST control)","1.57 fold enrichment (6-mer frequency, TF over GST control)","1.56 fold enrichment (6-mer frequency, TF over GST control)","1.62 fold enrichment (6-mer frequency, TF over GST control)","1.65 fold enrichment (6-mer frequency, TF over GST control)"
GATGTT,"1.24 fold enrichment (6-mer frequency, TF over GST control)","1.31 fold enrichment (6-mer frequency, TF over GST control)","1.24 fold enrichment (6-mer frequency, TF over GST control)","1.51 fold enrichment (6-mer frequency, TF over GST control)","1.21 fold enrichment (6-mer frequency, TF over GST control)","1.32 fold enrichment (6-mer frequency, TF over GST control)","1.34 fold enrichment (6-mer frequency, TF over GST control)","1.3 fold enrichment (6-mer frequency, TF over GST control)"
CATCCT,"1.49 fold enrichment (6-mer frequency, TF over GST control)","1.69 fold enrichment (6-mer frequency, TF over GST control)","1.61 fold enrichment (6-mer frequency, TF over GST control)","2.33 fold enrichment (6-mer frequency, TF over GST control)","1.5 fold enrichment (6-mer frequency, TF over GST control)","2.13 fold enrichment (6-mer frequency, TF over GST control)","1.86 fold enrichment (6-mer frequency, TF over GST control)","1.65 fold enrichment (6-mer frequency, TF over GST control)"
TGCTCT,"1.35 fold enrichment (6-mer frequency, TF over GST control)","1.37 fold enrichment (6-mer frequency, TF over GST control)","1.4 fold enrichment (6-mer frequency, TF over GST control)","1.17 fold enrichment (6-mer frequency, TF over GST control)","1.24 fold enrichment (6-mer frequency, TF over GST control)","1.27 fold enrichment (6-mer frequency, TF over GST control)","1.29 fold enrichment (6-mer frequency, TF over GST control)","1.31 fold enrichment (6-mer frequency, TF over GST control)"
TTAAGG,"1.16 fold enrichment (6-mer frequency, TF over GST control)","1.09 fold enrichment (6-mer frequency, TF over GST control)","1.1 fold enrichment (6-mer frequency, TF over GST control)","1.28 fold enrichment (6-mer frequency, TF over GST control)","1.12 fold enrichment (6-mer frequency, TF over GST control)","1.26 fold enrichment (6-mer frequency, TF over GST control)","1.16 fold enrichment (6-mer frequency, TF over GST control)","1.06 fold enrichment (6-mer frequency, TF over GST control)"

# Reference: article PMC7862700, “An all-to-all approach to the identification of sequence-specific readers for epigenetic DNA modifications on cytosine”
